Experimental data taken from PubChem BioAssay (EPA / NIEHS).
Activity calls are given as the source filed them. The calls were made as follows: active = hit-call score of the fitted dose curve at least 0.9, where 1 is the maximum; inactive = score below 0.9.

Experiments:
[1] = ATG_CRE_CIS: Attagene CIS-FACTORIAL HepG2 Assay for human cAMP Responsive Element (CRE) binding protein 3 (AID 2282926); conditions: HepG2 CRE cis-reporter, Attagene multiplexed mRNA; actives raise or lower the signal
Method in brief: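 Endogenous transcription factor activity read via CRE-regulated reporter transcripts in transfected HepG2 cells. After 24 h exposure, RNA was reverse-transcribed, amplified, fluorescently labelled and sized by capillary electrophoresis; gain or loss fitted against DMSO.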

[2] = biological target: CCAAT/enhancer-binding protein beta (Homo sapiens) (UniProt P17676); assay: ATG_C_EBP_CIS: Attagene CIS-FACTORIAL HepG2 Assay for human CCAAT/Enhancer Binding Protein (C/EBP) beta (AID 2282927); conditions: HepG2 Attagene cis-factorial transcription factor reporter; actives raise or lower the signal
Chain of CCAAT/enhancer-binding protein beta (Homo sapiens) (P17676 whole entry, looked up): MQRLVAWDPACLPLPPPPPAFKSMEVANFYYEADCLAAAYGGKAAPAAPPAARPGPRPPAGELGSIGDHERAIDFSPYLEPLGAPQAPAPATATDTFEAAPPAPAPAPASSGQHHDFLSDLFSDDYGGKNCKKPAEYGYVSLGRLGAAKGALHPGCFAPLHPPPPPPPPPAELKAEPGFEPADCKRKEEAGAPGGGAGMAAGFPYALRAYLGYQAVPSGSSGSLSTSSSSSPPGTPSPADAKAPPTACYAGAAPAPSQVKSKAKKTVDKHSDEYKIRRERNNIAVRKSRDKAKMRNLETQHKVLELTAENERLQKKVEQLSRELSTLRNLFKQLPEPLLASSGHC
Method in brief: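 HepG2 transiently transfected with multiplexed reporter units under cis-regulatory promoters reporting endogenous C/EBPb activity. After 24 h exposure, reporter mRNA assayed by RT-PCR, fluorescent labelling, HpaI digestion and capillary electrophoresis; bidirectional fitting versus DMSO.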

[3] = ATG_CMV_CIS: Attagene CIS-FACTORIAL HepG2 Assay for human CMV (Internal Marker) (AID 2282928); conditions: HepG2 CMV promoter reporter, transcription factor profiling; actives raise or lower the signal;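 also: endpoint acts as a background internal control marker rather than a target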
Method in brief: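 Fluorescence intensity of RT-PCR-derived reporter fragments, resolved by capillary electrophoresis, gives the signal. HepG2 liver cells bearing transfected cis-element reporters were treated 24 h; activity in either direction was fit relative to DMSO-treated controls.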

[4] = ATG_DR4_LXR_CIS: Attagene CIS-FACTORIAL HepG2 Assay for human Liver X Receptor (LXR), DR4 submotif (AID 2282929); conditions: HepG2 Attagene DR4 cis-reporter, mRNA transcription; actives raise or lower the signal
Method in brief: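 After transient transfection with multiplexed cis-promoter reporter units, HepG2 cells received test chemicals for 24 h. Reporter mRNA induction, detected by fluorescence after RT-PCR and capillary electrophoresis, was scored relative to DMSO.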

[5] = biological target: Aryl hydrocarbon receptor (Homo sapiens) (UniProt P35869); assay: ATG_Ahr_CIS: Attagene CIS-FACTORIAL HepG2 Assay for human Aryl Hydrocarbon Receptor (Ahr) (AID 2282930); conditions: HepG2 AhR cis-factorial reporter transcription; actives raise or lower the signal
Chain of Aryl hydrocarbon receptor (Homo sapiens) (P35869 whole entry, looked up): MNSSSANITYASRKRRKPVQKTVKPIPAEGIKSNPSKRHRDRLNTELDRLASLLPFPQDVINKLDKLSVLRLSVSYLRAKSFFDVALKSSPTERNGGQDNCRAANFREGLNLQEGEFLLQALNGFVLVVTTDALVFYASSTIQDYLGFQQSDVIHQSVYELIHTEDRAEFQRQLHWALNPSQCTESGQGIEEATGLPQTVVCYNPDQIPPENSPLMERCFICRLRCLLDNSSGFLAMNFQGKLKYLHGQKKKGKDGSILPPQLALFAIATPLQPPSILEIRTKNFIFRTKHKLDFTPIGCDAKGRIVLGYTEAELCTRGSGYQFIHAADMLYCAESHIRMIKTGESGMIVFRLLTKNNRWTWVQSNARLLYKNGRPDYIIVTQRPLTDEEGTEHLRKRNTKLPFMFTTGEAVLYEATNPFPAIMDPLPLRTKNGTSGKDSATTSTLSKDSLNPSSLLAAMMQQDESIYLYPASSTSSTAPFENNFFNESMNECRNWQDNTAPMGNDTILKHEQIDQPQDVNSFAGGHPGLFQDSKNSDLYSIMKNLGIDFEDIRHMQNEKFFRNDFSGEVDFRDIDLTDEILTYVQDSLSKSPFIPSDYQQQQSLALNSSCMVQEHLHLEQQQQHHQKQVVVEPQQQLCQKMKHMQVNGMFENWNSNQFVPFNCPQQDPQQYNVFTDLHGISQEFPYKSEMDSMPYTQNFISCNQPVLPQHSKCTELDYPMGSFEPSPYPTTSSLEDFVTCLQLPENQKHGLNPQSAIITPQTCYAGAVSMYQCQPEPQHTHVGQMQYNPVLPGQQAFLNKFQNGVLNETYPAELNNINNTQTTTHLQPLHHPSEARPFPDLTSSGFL
Method in brief: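 HepG2 cells transiently transfected with cis-element-driven multiplexed reporter units; endogenous AhR activity read as reporter mRNA 24 h after dosing, via RT-PCR, 6-FAM labelling, HpaI digestion and capillary electrophoresis. Bidirectional fit relative to DMSO.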

[6] = ATG_AP_1_CIS: Attagene CIS-FACTORIAL HepG2 Assay for human Activator Protein 1 (AP-1) (AID 2282931); conditions: HepG2 Attagene cis-factorial AP-1 reporter mRNA; actives raise or lower the signal
Method in brief: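 After 24 h incubation with test chemical, RNA from transfected HepG2 cells was reverse-transcribed, amplified, fluorescently labelled and digested before capillary electrophoresis. Reporters were driven by cis-regulatory promoters; activity fitted bidirectionally versus DMSO.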

[7] = ATG_AP_2_CIS: Attagene CIS-FACTORIAL HepG2 Assay for human Activator Protein 2 (AP-2) (AID 2282932); conditions: HepG2 AP-2 cis-reporter, Attagene transcription factor profiling; actives raise or lower the signal
Method in brief: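 Liver-derived HepG2 line, cis-reporter system measuring endogenous factors; 24 h dosing; reporter mRNA detected by fluorescent RT-PCR and capillary electrophoresis.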

[8] = ATG_BRE_CIS: Attagene CIS-FACTORIAL HepG2 Assay for human Bone Morphogenetic Protein (BMP) Response Element (BRE) (AID 2282933); conditions: HepG2 BMP response element reporter, Attagene transcription factor profiling; actives raise or lower the signal
Method in brief: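 HepG2 cells transiently transfected with multiplexed cis-element reporter units were dosed with chemical for 24 h. Reporter mRNA was measured by RT-PCR with fluorescent labelling, HpaI digestion and capillary electrophoresis; bidirectional fitting relative to DMSO.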

[9] = biological target: Transcription factor E2F1 (Homo sapiens) (UniProt Q01094); assay: ATG_E2F_CIS: Attagene CIS-FACTORIAL HepG2 Assay for human E2F Transcription Factor 1 (AID 2282935); conditions: HepG2 Attagene cis-reporter, E2F reporter RNA transcripts; actives raise or lower the signal
Chain of Transcription factor E2F1 (Homo sapiens) (Q01094 whole entry, looked up): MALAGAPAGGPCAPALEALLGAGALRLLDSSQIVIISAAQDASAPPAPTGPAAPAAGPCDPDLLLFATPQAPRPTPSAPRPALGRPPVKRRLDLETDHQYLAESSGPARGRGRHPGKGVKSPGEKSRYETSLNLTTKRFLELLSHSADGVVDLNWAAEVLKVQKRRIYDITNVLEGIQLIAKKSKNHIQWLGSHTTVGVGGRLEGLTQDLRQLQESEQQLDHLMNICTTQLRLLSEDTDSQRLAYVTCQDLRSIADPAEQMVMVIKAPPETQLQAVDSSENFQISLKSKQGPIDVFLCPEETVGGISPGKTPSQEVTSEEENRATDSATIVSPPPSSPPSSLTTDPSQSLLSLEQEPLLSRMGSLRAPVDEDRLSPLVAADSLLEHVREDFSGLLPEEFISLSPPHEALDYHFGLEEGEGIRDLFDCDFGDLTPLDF
Method in brief: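 Liver-derived HepG2 cells expressing transfected promoter-driven reporter units received test chemical for 24 hours. Signal gains or losses were fitted bidirectionally against DMSO.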

[10] = ATG_E_Box_CIS: Attagene CIS-FACTORIAL HepG2 Assay for human Enhancer Box (E-box) (AID 2282936); conditions: HepG2 E-box cis-reporter transcription, actives raise or lower the signal
Method in brief: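 In this cell-based setup, HepG2 cells bearing transfected promoter-driven reporter units were exposed to chemicals for 24 h; reporter transcripts were amplified, 6-FAM-labelled, cut with HpaI and sized by capillary electrophoresis.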

[11] = ATG_M_61_CIS: Attagene CIS-FACTORIAL HepG2 Assay for M61 Transcription Factor (Internal Marker) (AID 2282937); conditions: HepG2 Attagene CIS-FACTORIAL M61 internal marker reporter; actives raise or lower the signal
Method in brief: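 Using transiently transfected HepG2 liver cells, reporter transcript levels were assessed 24 h post-dosing by RT-PCR and capillary electrophoresis. Changes in either direction were fitted relative to DMSO controls.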

[12] = ATG_EGR_CIS: Attagene CIS-FACTORIAL HepG2 Assay for human Early Growth Response 1 (EGR1) (AID 2282938); conditions: HepG2 Attagene CIS-FACTORIAL EGR reporter mRNA; actives raise or lower the signal
Method in brief: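 Fluorescent capillary-electrophoresis signal of reporter cDNA fragments serves as read-out. HepG2 cells bear transiently transfected cis-promoter reporter units and are exposed 24 h; gain- or loss-of-signal is fitted against DMSO.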

[13] = ATG_M_19_CIS: Attagene CIS-FACTORIAL HepG2 Assay for M19 Transcription Factor (Internal Marker) (AID 2282939); conditions: HepG2 Attagene CIS-FACTORIAL M19 internal marker reporter; actives raise or lower the signal
Method in brief: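 HepG2 cells transiently transfected with cis-regulated multiple reporter transcription units were dosed for 24 h; reporter mRNA was quantified by RT-PCR, 6-FAM primer-extension labelling, HpaI digestion and capillary electrophoresis, with bidirectional fitting against DMSO baseline.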

[14] = ATG_ERE_CIS: Attagene CIS-FACTORIAL HepG2 Assay for Estrogen Response Element (ERE) (AID 2282940); conditions: HepG2 ERE cis-reporter, Attagene RNA transcript; actives raise or lower the signal
Method in brief: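 HepG2 cells transiently transfected with cis-promoter-driven multiplexed reporter transcription units report endogenous TF activity. After 24 h compound exposure, reporter mRNA is quantified by RT-PCR with capillary electrophoresis fluorescence; bidirectional fitting versus DMSO baseline.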

[15] = ATG_Ets_CIS: Attagene CIS-FACTORIAL HepG2 Assay for human Erythroblast Transformation Specific (ETS) (AID 2282941); conditions: HepG2 ETS cis-reporter transcription, actives raise or lower the signal
Method in brief: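 Multiplexed reporter transcript profiling: HepG2, 24 h treatment, total RNA to cDNA, PCR, 6-FAM labelling, HpaI cut, capillary electrophoresis. Gain- or loss-of-signal fitted against DMSO.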

[16] = biological target: Hepatocyte nuclear factor 3-beta (Homo sapiens) (UniProt Q9Y261); assay: ATG_FoxA2_CIS: Attagene CIS-FACTORIAL HepG2 Assay for human Forkhead box A2 (FOXA2) (AID 2282942); conditions: HepG2 cis-reporter transcription factor activity, 24 h; actives raise or lower the signal
Chain of Hepatocyte nuclear factor 3-beta (Homo sapiens) (Q9Y261 whole entry, looked up, the tested form may be a part): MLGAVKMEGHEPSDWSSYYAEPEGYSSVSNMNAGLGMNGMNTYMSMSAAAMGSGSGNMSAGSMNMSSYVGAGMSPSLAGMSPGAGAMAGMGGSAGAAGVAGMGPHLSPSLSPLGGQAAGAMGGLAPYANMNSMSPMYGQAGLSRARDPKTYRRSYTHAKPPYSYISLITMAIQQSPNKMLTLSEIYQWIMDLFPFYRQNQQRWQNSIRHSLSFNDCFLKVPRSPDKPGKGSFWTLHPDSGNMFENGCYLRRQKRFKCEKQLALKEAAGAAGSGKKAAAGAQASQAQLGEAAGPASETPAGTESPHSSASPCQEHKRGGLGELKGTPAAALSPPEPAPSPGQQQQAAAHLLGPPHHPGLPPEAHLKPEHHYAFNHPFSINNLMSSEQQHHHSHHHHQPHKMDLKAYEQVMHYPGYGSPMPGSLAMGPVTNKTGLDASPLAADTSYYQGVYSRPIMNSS
Method in brief: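 Fluorescence signal of reporter cDNA fragments, separated by capillary electrophoresis, reflects endogenous transcription factor activity in transfected HepG2 after 24 h. Both increases and decreases fitted against DMSO.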

[17] = ATG_FoxO_CIS: Attagene CIS-FACTORIAL HepG2 Assay for human Forkhead box O (FoxO) (AID 2282943); conditions: HepG2 Attagene cis-reporter, FoxO element, mRNA; actives raise or lower the signal
Method in brief: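 HepG2 cells transiently transfected with cis-element-driven reporter units report endogenous FoxO activity. After 24 h chemical exposure, reporter mRNA quantified by RT-PCR, fluorescent labeling, HpaI digestion and capillary electrophoresis; bidirectional fit versus DMSO.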

[18] = ATG_GATA_CIS: Attagene CIS-FACTORIAL HepG2 Assay for human GATA Binding Protein (AID 2282944); conditions: HepG2 GATA cis-element reporter, Attagene multiplex mRNA; actives raise or lower the signal
Method in brief: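 HepG2 cells transiently transfected with multiplexed cis-element reporter units reflecting endogenous transcription factor activity; reporter mRNA measured after 24 h dosing by RT-PCR, 6-FAM labeling, HpaI digestion and capillary electrophoresis. Bidirectional fitting versus DMSO baseline.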

[19] = biological target: Retinoic acid receptor alpha (Homo sapiens) (UniProt P10276); assay: ATG_DR5_RAR_CIS: Attagene CIS-FACTORIAL HepG2 Assay for human Retinoic Acid Receptor Alpha (RARE), DR5 submotif (AID 2282934); conditions: HepG2 Attagene cis-factorial RARE DR5 reporter, mRNA; actives raise or lower the signal;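 as to AC50: reporter responds to endogenous RAR alpha beta and gamma in HepG2 not RARA alone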
Chain of Retinoic acid receptor alpha (Homo sapiens) (P10276 whole entry, looked up): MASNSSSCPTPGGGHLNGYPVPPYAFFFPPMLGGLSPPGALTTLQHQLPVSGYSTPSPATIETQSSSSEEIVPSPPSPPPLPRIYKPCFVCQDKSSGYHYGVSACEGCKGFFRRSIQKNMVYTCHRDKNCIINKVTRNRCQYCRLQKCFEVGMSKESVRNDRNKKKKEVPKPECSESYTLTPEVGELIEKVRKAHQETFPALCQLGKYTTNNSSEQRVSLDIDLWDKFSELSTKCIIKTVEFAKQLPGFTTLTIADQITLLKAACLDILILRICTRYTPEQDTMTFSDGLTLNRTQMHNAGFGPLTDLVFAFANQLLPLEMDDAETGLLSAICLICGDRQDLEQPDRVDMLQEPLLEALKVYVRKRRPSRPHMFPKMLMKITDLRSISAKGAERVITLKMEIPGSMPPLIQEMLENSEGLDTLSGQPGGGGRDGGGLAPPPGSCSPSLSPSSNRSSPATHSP
Method in brief: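 HepG2 cells transiently transfected with multiplexed reporter units; DR5 cis-element drives reporter through endogenous transcription factors. After 24 h dosing, reporter mRNA quantified by RT-PCR, fluorescent labeling, HpaI digestion and capillary electrophoresis; bidirectional fitting versus DMSO.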

Measured: AC50

CCc1cccc(O)c1
not listed: [19]
inactive: all other assays above

C=CC(C)(CCC=C(C)C)OC(=O)CC (stereo not drawn)
not listed: [15] | [19]
inactive: all other assays above

CCCCCCCCCCOC(=O)c1ccccc1C(=O)OCCCCCCCC
not listed: [19]
inactive: all other assays above

CC1=CC(C)C(C=O)C(C)C1 (stereo not drawn) (tested in a mixture with another compound)
not listed: [19]
inactive: all other assays above

c1ccc(Sc2ccccc2)cc1
active: [14] 63.5 µM
not listed: [19]
inactive: all other assays above

CN(C)C(=O)Nc1ccccc1
not listed: [19]
inactive: all other assays above

CCCCCCCCCCCCN1CCOCC1
active: [3] 44.8 µM | [4] 60.5 µM | [6] 51.8 µM | [8] 47.7 µM
not listed: [11] | [19]
inactive: all other assays above

CCC(C)(C)C1CCC(=O)CC1
active: [14] 16.7 µM
not listed: [19]
inactive: all other assays above

CC/C=C\CCCCO
not listed: [15] | [19]
inactive: all other assays above

NC(=O)c1cnccn1
not listed: [8] | [19]
inactive: all other assays above

CCCc1ccc(O)cc1
active: [4] 70.5 µM | [14] 26.8 µM
not listed: [5]
inactive: all other assays above

CCCCC/C=C\C=C\C(=O)OCC
active: [1] 58.8 µM | [3] 123 µM | [4] 55.1 µM | [19] 28.3 µM | [12] 58.3 µM | [16] 71.5 µM
not listed: [5]
inactive: all other assays above

CCCc1ccc(N)cc1
not listed: [8] | [11] | [19]
inactive: all other assays above

C[C@H](CCC(=O)O)[C@H]1CC[C@H]2[C@@H]3CC[C@@H]4C[C@H](O)CC[C@]4(C)[C@H]3CC[C@]12C
inactive: [1] | [3] | [11] | [14] | [15] | [17] | [18]
active: [2] 62.7 µM | [4] 29.4 µM | [5] 62.7 µM | [7] 168 µM | [8] 165 µM | [9] 25.3 µM | [10] 64.2 µM | [12] 25.2 µM | [13] 169 µM | [16] 170 µM

OC[C@H]1O[C@@H](O[C@H]2[C@H](O)[C@@H](O)[C@H](O)O[C@@H]2CO)[C@H](O)[C@@H](O)[C@H]1O
not listed: [5]
inactive: all other assays above
